Growth data for 15 compounds are collected here from PubChem BioAssay (NCI).

Test systems include T-47D breast; BT-549 breast; MDA-MB-435 melanoma; SW-620 colon; MCF7 breast; HCT-116 colon; HCC-2998 colon; KM12 colon.
Holding throughout (assay): NCI-60 one-dose screen, 48 h (100 = growth as untreated, 0 = no growth, -100 = all killed)
Common to all, as to details: 10 µM unless noted

Compounds without any hit were thinned out: in the full panel of roughly 83,000, 20% have a hit.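 Activity criterion: percent growth below 10, measured after cells in 96-well plates were exposed to a single compound concentration for 48 hours.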 Values without a mark were called inactive. Activity calls are given as the source filed them.

As to `Cc1ccnc(Nc2ccc([N+](=O)[O-])c(NCCN3CCOCC3)n2)c1`, the growth is 83.9% in the assay on T-47D breast; 18.6% in the assay on BT-549 breast; -20.5% (active) in the assay on MDA-MB-435 melanoma; 27.9% with SW-620 colon; 21% in the assay with MCF7 breast; -12.9% (active) in the assay with HCT-116 colon. The growth was 14.4% in the assay on HCC-2998 colon and 5.83% (active) in the assay with KM12 colon.

Turning to `COc1ccc(/C=C(/c2ccccc2)[N+](=O)[O-])c(OC)c1`, the growth in the assay with T-47D breast was -6.78% (active); with BT-549 breast, -17.7% (active); in the assay with MDA-MB-435 melanoma, -21.6% (active); in the assay with SW-620 colon, -71.3% (active); in the assay with MCF7 breast, 3.58% (active); with HCT-116 colon, -42.8% (active). Besides, the growth was -71.4% (active) in the assay on HCC-2998 colon and -32.4% (active) with KM12 colon.

As to `N#CC1=C(N)Oc2ccc3ccccc3c2C1c1ccc([N+](=O)[O-])cc1` (stereo not given), the growth in the assay with T-47D breast was 82.5%; in the assay with BT-549 breast, 91.7%; in the assay on MDA-MB-435 melanoma, -51.3% (active); in the assay with SW-620 colon, 100%; in the assay on MCF7 breast, 66%; in the assay with HCT-116 colon, 85.5%. For the same compound, the growth in the assay with HCC-2998 colon was 107%; in the assay on KM12 colon it was 95.5%.

In the case of `O=C(CCCCCCN1CC(=O)N2[C@H](c3ccc(Br)cc3)c3[nH]c4ccccc4c3C[C@@H]2C1=O)NO`, the growth in the assay with T-47D breast was 9.61% (active); in the assay with BT-549 breast, 55.1%; in the assay on MDA-MB-435 melanoma, 26.2%; with SW-620 colon it was 20.4%; in the assay with MCF7 breast it was 28.4%; in the assay on HCT-116 colon it was 14.8%. The growth in the assay on HCC-2998 colon was 67.5%; in the assay with KM12 colon it was 60.9%.

Consider `CN1CCN(CCCOc2cccc3nc(Nc4ccc(F)c(F)c4)ccc23)CC1`, for which the growth with T-47D breast is 19.4%; with BT-549 breast, 52.8%; with MDA-MB-435 melanoma, -81.5% (active); in the assay on SW-620 colon, -90.3% (active); in the assay with MCF7 breast it was -87.6% (active); in the assay with HCT-116 colon, -41.2% (active). Further, the growth is -83.8% (active) in the assay on HCC-2998 colon and -77.3% (active) with KM12 colon.

Regarding `N=C(N)c1ccc(-c2ccc(-c3cc(Cl)cc(Cl)c3)s2)nc1`, the growth with T-47D breast is 84.2%; with BT-549 breast, 97.5%; in the assay with MDA-MB-435 melanoma, 44.6%; in the assay with SW-620 colon, -59.2% (active); with MCF7 breast it was -47% (active); in the assay with HCT-116 colon it was -73.6% (active). The growth in the assay on HCC-2998 colon is 28.1%; in the assay on KM12 colon, -75.3% (active).

In the case of `Cc1cccc(Oc2ccc(Nc3ncnc4ccc(NC(=O)CN5CCN(C)CC5)cc34)cc2Cl)c1`, the growth is 7.58% (active) in the assay with T-47D breast; 70.3% in the assay on BT-549 breast; -67.8% (active) in the assay on MDA-MB-435 melanoma; 3.68% (active) in the assay on SW-620 colon; 7.21% (active) in the assay with MCF7 breast; 12.3% in the assay with HCT-116 colon. The growth was 19.3% in the assay on HCC-2998 colon and 30.7% with KM12 colon.

With `CCN1CCN(c2cc(C)nc(N(CCNc3ccnc4cc(Cl)ccc34)Cc3ccc4c(c3)OCO4)n2)CC1`, the growth in the assay on T-47D breast was -62.1% (active); in the assay on BT-549 breast, 36.4%; with MDA-MB-435 melanoma, -66.3% (active); in the assay with SW-620 colon, 0.855% (active); in the assay with MCF7 breast, -37.3% (active); with HCT-116 colon, -23.2% (active). For the same compound, the growth is -46% (active) in the assay with HCC-2998 colon and 5.74% (active) with KM12 colon.

On to `COc1ccc(C2CC(c3cc(OC)c(OC)c(OC)c3)=NO2)cc1OCCCCOc1cc2c(cc1OC)C(=O)N1CCC[C@H]1C=N2` (stereo not given in full), for which the growth is 11.4% in the assay on T-47D breast; -71.4% (active) in the assay on BT-549 breast; -58.1% (active) with MDA-MB-435 melanoma; -21.9% (active) with SW-620 colon; 5.25% (active) in the assay with MCF7 breast; 8.33% (active) in the assay with HCT-116 colon. Also, the growth in the assay with HCC-2998 colon was -67.3% (active); in the assay with KM12 colon, -22% (active).

Take `CC(=O)OC(c1ccccc1)C1CCOC1=O` (stereo not given): the growth was 106% with T-47D breast; 120% in the assay on BT-549 breast; 96.3% with MDA-MB-435 melanoma; 102% in the assay with SW-620 colon; 102% in the assay with MCF7 breast; 101% in the assay with HCT-116 colon. The growth in the assay with HCC-2998 colon is 97.2%; with KM12 colon, 106%.

As to `CN(C)CCCNC(=O)c1cncnc1Nc1ccc(OCc2cccc(F)c2)c(Cl)c1`, the growth is -17% (active) in the assay with T-47D breast; 53.6% in the assay with BT-549 breast; -88.6% (active) with MDA-MB-435 melanoma; -67.7% (active) in the assay with SW-620 colon; -44% (active) in the assay with MCF7 breast; -82% (active) in the assay on HCT-116 colon. Moreover, the values for the growth in the assay on HCC-2998 colon and in the assay with KM12 colon were 6.05% (active) and -32.1% (active), respectively.

Consider `Cn1cc(-c2csc(-c3c[nH]c4ccc(F)cc34)n2)c2ccnc(Cl)c21`, for which the growth in the assay with T-47D breast was 24.3%; in the assay on BT-549 breast it was 78.2%; in the assay with MDA-MB-435 melanoma, 88.2%; in the assay on SW-620 colon, 41.5%; in the assay on MCF7 breast, 59.5%; in the assay with HCT-116 colon, 61.2%. The growth in the assay with HCC-2998 colon was 70.8%; with KM12 colon it was 55.1%.

For `CCN(CC)CCCN1C(=O)c2c(c(C)c3c(oc4ccc(OC)cc43)c2C)C1=O`, the growth in the assay on T-47D breast is 105%; in the assay on BT-549 breast, 119%; with MDA-MB-435 melanoma it was 109%; in the assay on SW-620 colon, 97.9%; in the assay on MCF7 breast, 98.3%; in the assay with HCT-116 colon, 93.3%. The growth in the assay on HCC-2998 colon was 105%; in the assay on KM12 colon it was 104%.

For `CCCC(CC)(C(=O)Nc1ccc2nc(C)cc(N)c2c1)C(=O)Nc1ccc2nc(C)cc(N)c2c1`, the growth with T-47D breast is 106%; with BT-549 breast it was 101%; in the assay with MDA-MB-435 melanoma, 108%; with SW-620 colon, 112%; with MCF7 breast, 102%; in the assay with HCT-116 colon, 85.2%. Also, the growth was 111% in the assay on HCC-2998 colon and 109% with KM12 colon.

As to `c1ccc(CCNc2c3ccccc3nc3ccccc23)cc1`, the growth with T-47D breast was 48.9%; in the assay on BT-549 breast, 73.6%; in the assay with MDA-MB-435 melanoma it was 55.3%; in the assay on SW-620 colon it was 28.3%; in the assay on MCF7 breast, 12.2%; with HCT-116 colon it was 16.5%. For the same compound, the growth with HCC-2998 colon was 41.4%; in the assay with KM12 colon, 57.4%.
